Assay results: the supplement of paper PMC8975748
Where a name gives a salt, the structure may show the parent alone. ± gives the standard deviation of the averaged measurements.

Tests used:
[1] = system: Saccharomyces cerevisiae BY4741 SeMeCo community; test: mean cell size (pixel area) (pixels); higher = larger cells; conditions: 10 µM; 24 h; SM minimal medium
Procedure, shortened: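 The test system was a fluorescent Saccharomyces cerevisiae BY4741 community with four plasmids, each restoring one auxotrophy and carrying a fluorescent marker. Cells were grown for 24 h in SM medium with drug at a final 10 µM in 384-well plates, then fixed with paraformaldehyde and imaged by automated confocal microscopy for Harmony analysis of mean cell pixel area per well. Values represent the average of 3 replicates. Same SeMeCo high-content imaging drug screen: Selleck FDA-approved drugs at 10 µM, 24 h in SM medium, 384-well plates, 3 replicates.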

[2] = system: Saccharomyces cerevisiae BY4741 SeMeCo community; test: z-score of prototroph abundance vs DMSO median; higher = larger share of this subpopulation than in DMSO controls; conditions: 10 µM; 24 h; SM minimal medium; subpopulation (auxotrophy): Prototroph
Procedure, shortened: (§1)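 Scoring was based on each subpopulation's abundance, expressed as a z-score against the vehicle-well median. A Saccharomyces cerevisiae BY4741 community with four plasmids, each restoring one auxotrophy and encoding a distinct fluorescent protein, was pre-grown overnight to OD600 1.0, diluted to 0.3, and added at 70 µl to 384-well plates acoustically predosed with library drugs (10 µM final). It then grew 24 h in minimal SM medium before paraformaldehyde fixation and automated confocal microscopy, with single-auxotroph fluorescent strains setting thresholds and autofluorescence correction.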

[3] = system: Saccharomyces cerevisiae BY4741 SeMeCo community; test: z-score of subpopulation abundance vs DMSO median, subpopulation auxotrophic for U; higher = larger share of this subpopulation than in DMSO controls; conditions: 10 µM; 24 h; SM minimal medium; subpopulation (auxotrophy): U
Procedure, shortened: as §1

[4] = system: Saccharomyces cerevisiae BY4741 SeMeCo community; test: z-score of subpopulation abundance vs DMSO median, subpopulation auxotrophic for H; higher = larger share of this subpopulation than in DMSO controls; conditions: 10 µM; 24 h; SM minimal medium; subpopulation (auxotrophy): H
Procedure, shortened: as §1

[5] = system: Saccharomyces cerevisiae BY4741 SeMeCo community; test: z-score of subpopulation abundance vs DMSO median, subpopulation auxotrophic for LU; higher = larger share of this subpopulation than in DMSO controls; conditions: 10 µM; 24 h; SM minimal medium; subpopulation (auxotrophy): LU
Procedure, shortened: as §1

[6] = system: Saccharomyces cerevisiae BY4741 SeMeCo community; test: z-score of subpopulation abundance vs DMSO median, subpopulation auxotrophic for LM; higher = larger share of this subpopulation than in DMSO controls; conditions: 10 µM; 24 h; SM minimal medium; subpopulation (auxotrophy): LM
Procedure, shortened: as §1

[7] = system: Saccharomyces cerevisiae BY4741 SeMeCo community; test: z-score of subpopulation abundance vs DMSO median, subpopulation auxotrophic for HM; higher = larger share of this subpopulation than in DMSO controls; conditions: 10 µM; 24 h; SM minimal medium; subpopulation (auxotrophy): HM
Procedure, shortened: as §1

[8] = system: Saccharomyces cerevisiae BY4741 SeMeCo community; test: z-score of subpopulation abundance vs DMSO median, subpopulation auxotrophic for HU; higher = larger share of this subpopulation than in DMSO controls; conditions: 10 µM; 24 h; SM minimal medium; subpopulation (auxotrophy): HU
Procedure, shortened: as §1

[9] = system: Saccharomyces cerevisiae BY4741 SeMeCo community; test: z-score of subpopulation abundance vs DMSO median, subpopulation auxotrophic for UM; higher = larger share of this subpopulation than in DMSO controls; conditions: 10 µM; 24 h; SM minimal medium; subpopulation (auxotrophy): UM
Procedure, shortened: as §1

[10] = system: Saccharomyces cerevisiae BY4741 SeMeCo community; test: z-score of subpopulation abundance vs DMSO median, subpopulation auxotrophic for HLU; higher = larger share of this subpopulation than in DMSO controls; conditions: 10 µM; 24 h; SM minimal medium; subpopulation (auxotrophy): HLU
Procedure, shortened: as §1

[11] = system: Saccharomyces cerevisiae BY4741 SeMeCo community; test: z-score of subpopulation abundance vs DMSO median, subpopulation auxotrophic for HLM; higher = larger share of this subpopulation than in DMSO controls; conditions: 10 µM; 24 h; SM minimal medium; subpopulation (auxotrophy): HLM
Procedure, shortened: as §1

[12] = system: Saccharomyces cerevisiae BY4741 SeMeCo community; test: z-score of subpopulation abundance vs DMSO median, subpopulation auxotrophic for HUM; higher = larger share of this subpopulation than in DMSO controls; conditions: 10 µM; 24 h; SM minimal medium; subpopulation (auxotrophy): HUM
Procedure, shortened: as §1

[13] = system: Saccharomyces cerevisiae BY4741 SeMeCo community; test: z-score of subpopulation abundance vs DMSO median, subpopulation auxotrophic for LUM; higher = larger share of this subpopulation than in DMSO controls; conditions: 10 µM; 24 h; SM minimal medium; subpopulation (auxotrophy): LUM
Procedure, shortened: as §1

[14] = system: Saccharomyces cerevisiae BY4741 SeMeCo community; test: z-score of subpopulation abundance vs DMSO median, subpopulation auxotrophic for L; higher = larger share of this subpopulation than in DMSO controls; conditions: 10 µM; 24 h; SM minimal medium; subpopulation (auxotrophy): L
Procedure, shortened: as §1

[15] = system: Saccharomyces cerevisiae BY4741 SeMeCo community; test: z-score of subpopulation abundance vs DMSO median, subpopulation auxotrophic for HL; higher = larger share of this subpopulation than in DMSO controls; conditions: 10 µM; 24 h; SM minimal medium; subpopulation (auxotrophy): HL
Procedure, shortened: as §1

[16] = system: Saccharomyces cerevisiae BY4741 SeMeCo community; test: z-score of subpopulation abundance vs DMSO median, subpopulation auxotrophic for HLUM; higher = larger share of this subpopulation than in DMSO controls; conditions: 10 µM; 24 h; SM minimal medium; subpopulation (auxotrophy): HLUM
Procedure, shortened: as §1

Row | SMILES | mean cell size [1] | z-score of prototroph abundance [2] | z-score of subpopulation abundance [3] | z-score of subpopulation abundance [4] | z-score of subpopulation abundance [5] | z-score of subpopulation abundance [6] | z-score of subpopulation abundance [7] | z-score of subpopulation abundance [8] | z-score of subpopulation abundance [9] | z-score of subpopulation abundance [10] | z-score of subpopulation abundance [11] | z-score of subpopulation abundance [12] | z-score of subpopulation abundance [13] | z-score of subpopulation abundance [14] | z-score of subpopulation abundance [15] | z-score of subpopulation abundance [16]
1 | C[C@]12CC[C@@H]3c4ccc(O)cc4CC[C@H]3[C@@H]1CC[C@@H]2O [Estradiol] | 12.7 ± 0.21 | 0.44 | 0.01 | 0.3 | -0.02 | -0.16 | -0.39 | -1.02 | -0.27 | 0.9 | -0.66 | -0.92 | 0.18 |  |  | 
2 | C[n+]1ccccc1C=NO [Pralidoxime Iodide] | 12.27 ± 0.1 | -0.53 | 0.58 | -0.39 | 0.19 | 0.72 | 0.77 | -0.21 | 0.29 | -0.23 |  | 0.13 | 0.18 | -0.18 | 0.06 | 
3 | CCCCCCCCCC(=O)N[C@@H](Cc1c[nH]c2ccccc12)C(=O)N[C@H](CC(N)=O)C(=O)N[C@@H](CC(=O)O)C(=O)N[C@@H]1C(=O)NCC(=O)N[C@@H](CCCN)C(=O)N[C@@H](CC(=O)O)C(=O)N[C@H](C)C(=O)N[C@@H](CC(=O)O)C(=O)NCC(=O)N[C@H](CO)C(=O)N[C@@H]([C@H](C)CC(=O)O)C(=O)N[C@@H](CC(=O)c2ccccc2N)C(=O)O[C@@H]1C [Daptomycin] | 12.2 ± 0.16 | -0.94 | -1.42 | 1.36 | -0.76 | 1.51 | 1.93 | 0.29 |  | 1.3 | 0.48 |  |  | 0.51 | 2.68 | -0.99
4 | N#CC(c1ccc(Cl)cc1)c1c(Cl)cc(-n2ncc(=O)[nH]c2=O)cc1Cl (configuration not stated) [Diclazuril] | 12.52 ± 0.088 | 1.02 |  | -0.16 | -0.92 | -0.81 | -0.31 | -0.93 | -1.39 | -0.02 | 0.16 |  | -0.7 |  | -0.28 | 
5 | O=C1CN(/N=C/c2ccc([N+](=O)[O-])o2)C(=O)N1 [Nitrofurantoin] | 12.47 ± 0.1 | 0.19 | -0.25 | -0.05 |  | -0.69 | -0.67 | -0.72 | 0.27 | -0.69 | -0.2 | -0.82 | -0.21 | -0.13 | 0.1 | -0.04
6 | CC(C(=O)O)c1cccc(C(=O)c2ccccc2)c1 (configuration not stated) [Ketoprofen] | 12.4 ± 0.2 | -0.62 | -0.65 | 0.99 | 0.57 | 1.24 | 0.55 | -0.66 | -0.3 | 0.39 |  | -0.02 | 1.22 | 1.73 | 1.42 | 1.1
7 | Clc1ccccc1C(c1ccccc1)(c1ccccc1)n1ccnc1 [Clotrimazole] | 11.89 ± 0.097 |  | -0.04 | 6.9 | -0.93 | 1.9 | 6.05 | 6.35 | 18.8 | 3.78 | 15.2 | 7.76 |  |  | 3.58 | 9.79
8 | O=c1[nH]cc(F)c(=O)[nH]1 [Fluorouracil (5-Fluoracil, 5-FU)] | 13.9 ± 0.2 |  | 0.26 | 13.4 | 0.59 |  | 18.4 | 8.79 | 2.82 | 10.4 | 22.3 |  | 3.63 | -0.27 |  | 22.5
9 | O=C(c1ccc(OCCN2CCCCC2)cc1)c1c(-c2ccc(O)cc2)sc2cc(O)ccc12 [Raloxifene] | 12.3 ± 0.38 | 0.7 | -1.73 |  | -2.15 |  | 0.02 | -1.39 | -1.32 | 0.52 | 0.78 | -0.2 | -0.37 |  | 0.96 | 0.09
10 | COC(=O)C1=C(C)NC(C)=C(C(=O)OCCN(C)Cc2ccccc2)C1c1cccc([N+](=O)[O-])c1 (configuration not stated) [Nicardipine HCl] | 12.4 ± 0.28 | -0.59 | -0.42 |  | 0.72 | 1.01 | 0.65 | 0 | 0.26 | 0.11 | -0.22 |  | -0.01 | 0.97 | -0.11 | 
11 | CO/N=C1\C[C@]2(C[C@@H]3C[C@@H](C/C=C(\C)C[C@@H](C)/C=C/C=C4\CO[C@@H]5[C@H](O)C(C)=C[C@@H](C(=O)O3)[C@]45O)O2)O[C@H](/C(C)=C/C(C)C)[C@H]1C [Moxidectin] | 12.4 ± 0.18 | -0.99 | 0.66 | 1.63 | 0.03 | 0.55 | 1.1 | 2.12 | 0.37 | 1.24 | 1.14 | 1.33 |  |  | 1.14 | -0.1
12 | OC(c1cc(C(F)(F)F)nc2c(C(F)(F)F)cccc12)C1CCCCN1 (configuration not stated) [Mefloquine HCl] | 12.3 ± 0.37 | -0.39 | 0.95 | -0.01 | 1.02 | 0.3 | 0.44 |  | 0.92 | 0.29 | 0 |  | 0.86 | 0.1 | 0.36 | 
13 | CO[C@H]1C[C@@H]2CC[C@@H](C)[C@@](O)(O2)C(=O)C(=O)N2CCCC[C@H]2C(=O)O[C@H]([C@H](C)C[C@@H]2CC[C@@H](OC(=O)C(C)(CO)CO)[C@H](OC)C2)CC(=O)[C@H](C)/C=C(\C)[C@@H](O)[C@@H](OC)C(=O)[C@H](C)C[C@H](C)/C=C/C=C/C=C/1C | 14.17 ± 0.036 | -18.4 | 3.43 | 13.5 | 4.31 | 5.51 | 23.9 | 28 | 11.2 | 28 | 21.4 | 28.7 | 14.2 |  | 15.9 | 31.6
14 | NC(=O)OCC(COC(N)=O)c1ccccc1 [Felbamate] | 12.33 ± 0.12 | 1.19 | -0.1 | -0.6 | -0.71 |  | -1.32 | -0.73 | -0.58 | -1.23 | -1.16 |  | -0.77 | -0.15 |  | 
